D2 ag-1 – activates the human D2 dopamine receptor; HEK293 T-REx D2 cells, calcium flux agonist mode; P14416; hit rate 0.53% among 340,000; activation, % at 2 µM;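 active = activation over 3 SD above normal in the single-dose calcium agonist read, cut at about 30% in these data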; also: 0% is about no effect
Target sequence (P14416 whole entry, looked up): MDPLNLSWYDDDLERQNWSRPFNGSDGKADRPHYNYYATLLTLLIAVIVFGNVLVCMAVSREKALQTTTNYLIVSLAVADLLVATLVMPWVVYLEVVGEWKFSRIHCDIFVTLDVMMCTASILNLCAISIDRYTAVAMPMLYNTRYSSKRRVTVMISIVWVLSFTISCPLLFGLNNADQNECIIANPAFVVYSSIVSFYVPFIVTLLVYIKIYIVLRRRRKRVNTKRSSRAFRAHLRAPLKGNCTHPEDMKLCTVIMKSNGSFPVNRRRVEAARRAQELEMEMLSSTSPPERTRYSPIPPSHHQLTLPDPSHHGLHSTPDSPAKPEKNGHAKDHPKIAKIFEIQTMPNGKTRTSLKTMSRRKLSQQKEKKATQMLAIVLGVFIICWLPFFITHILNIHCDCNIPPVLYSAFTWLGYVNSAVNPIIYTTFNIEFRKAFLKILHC
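Calcium-flux readout, 1 cycle/sec over 180 s following compound pin transfer, in inducible HEK293 Trex D2 cells (force-coupled); dopamine controls included. Positive calcium responses during this window marked compounds as potential agonists.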
D2 PAM-1 – human D2 receptor positive allosteric modulation; hit rate 0.23% among 360,000; DiscoveRx D2 beta-arrestin cells, luminescence, 90 min; 100% = 57 uM dopamine signal; AID 624464; P14416; potentiation, % (concentration not given with the values); in the data active = potentiation above about 50%; inconclusive = mostly about 30% to 49%
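PathHunter beta-arrestin assay in DiscoveRx D2 cells. Compounds were added with an EC20 of dopamine (50 nM final) for 90 min at 37 deg C. Luminescence was read 1 h after detection reagent, with 57 uM dopamine as the EC100 control.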
D2 PAM-2 – positive allosteric modulators of human D2 dopamine receptor; HEK293 T-REx D2, calcium flux, EC20 dopamine potentiation; potentiation, % at 10 µM; hit rate 0.34% among 340,000; AID 485347;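 active = potentiation over 3 SD above the plate norm, cut at about 30% in these data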; also: 0% is about no effect
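Calcium flux readout, no-wash dye, 1 read/s. Inducible HEK293 Trex D2 line, overnight 30 C. Compound alone 180 s (agonist flags), then EC20 dopamine, another 180 s to score potentiation.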
D2 antagonist – antagonists of human D2 dopamine receptor; P14416; HEK293 TREx D2 cells, calcium flux, dopamine EC80; inhibition, % at 10 µM; hit rate 2% among 340,000; AID 485344; in the data active = inhibition above about 30%; inactive = below that, where a call was filed; also: 0% is about no effect
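Read-out: kinetic calcium fluorescence (1 cycle/s) in inducible HEK293 T-REx D2 cells after an EC80 dopamine addition that followed 180 s compound preincubation. Loss of the dopamine response indicates antagonism.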
D2 ag-2 – agonists of human D2 dopamine receptor (beta-arrestin); P14416; DiscoveRx PathHunter D2 beta-arrestin, luminescence, 90 min; 100% = 57 uM dopamine signal; activation, % (no concentration beside the values); hit rate 0.084% among 360,000; in the data active = activation above about 40%; inconclusive = between about 15% and that limit
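DiscoveRx PathHunter D2 beta-arrestin cells (2,100/well) attached overnight, then compound-stimulated 90 min at 37 C in HBSS/10 mM HEPES/0.1% Tween-20 buffer; beta-galactosidase complementation read by luminescence after 1 h at ambient temperature. Dopamine 57 uM final (EC100) as control.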
* marks the source's active call; other numbers are inactive results; ? = inconclusive; / = not tested or not shown. Only some compounds are listed: those with a hit (about 2.4% of all), similar ones and a draw of the others.

SMILES | D2 ag-1 | D2 PAM-1 | D2 PAM-2 | D2 antagonist | D2 ag-2
COc1ccc(Nc2nc(N)nc(CSc3nc(C)cc(C)n3)n2)cc1 | / | 3.1 | 5.1 | / | -4.4
COC(=O)c1cn(CC(=O)N2C(C)CCCC2C)c2ccccc12 (centres undefined) | 0.8 | 7.8 | -9.0 | 5.5 | -3.3
O=C1S/C(=C\c2ccc(Cl)cc2)C(=O)N1CCn1cnnn1 | 1.2 | -6.8 | 38.0* | -1.3 | -4.7
COc1ccccc1N1CCN(CC(=O)Nc2ccc3c(c2)OCCO3)CC1 | -1.4 | 4.8 | 19.3 | -24.2 | 1.0
Cc1cc(NC(=O)Cn2c(=O)oc3ccccc32)no1 | 0.4 | -3.2 | 4.1 | 32.7* | -3.1
Cc1cc(C)c(OCC(=O)N(Cc2ccccc2)C2CCS(=O)(=O)C2)c(C)c1 (centres undefined) | 0.0 | -4.7 | 44.4* | 6.1 | 2.7
Brc1ccc(-c2cn3c(n2)SCC3)cc1 | -1.1 | -2.2 | 19.1 | 33.1* | 2.6
CCOc1ccccc1C(=O)NCc1ccc2c(c1)CCN2C(C)=O | / | / | 0.2 | / | /
Cc1cc(C)n(C(=O)C(C)N2C(=O)c3ccccc3C2=O)n1 (centres undefined) | -0.5 | -2.4 | 31.3* | -7.2 | -2.3
CCOC(=O)c1ccc(NS(=O)(=O)c2c(C)[nH]c(C)c2C(=O)N2CCCCC2)cc1 | 1.1 | 7.3 | -6.3 | 69.3* | -1.8
COc1ccccc1OCCNC(=O)c1ccco1 | 0.5 | -2.5 | -6.0 | 1.3 | -4.8
CC12CN(Cc3ccccc3)CC(C)(CN(Cc3ccccc3)C1)C2=O | 0.5 | -8.4 | 5.2 | -8.7 | 0.9
Cc1ccc(OCCCCN2CCCC(C)C2)c([N+](=O)[O-])c1 (centres undefined) | -0.8 | -23.3 | -30.2 | 90.8* | -1.2
C=C(C)c1cccc(C(C)(C)NC(=O)NCc2ccncc2)c1 | 1.6 | -5.1 | 7.2 | 34.5* | 2.2
Cc1ccc2[nH]c3c(c2c1)CCCC3=O | 0.7 | -11.7 | 2.5 | 10.0 | -3.3
COc1ccc2oc(C(=O)OCC(=O)N3CCCCC3)c(C)c2c1 | -0.6 | -0.4 | -1.2 | 31.3* | -4.5
CCN(Cc1ccc(OC)cc1)c1ccc(-c2nc(-c3ccncc3)no2)cc1[N+](=O)[O-] | -1.7 | / | 6.5 | / | /
Cc1ccc(-c2nc(S(=O)(=O)c3ccc(C)cc3)c(SCC(=O)Nc3ccc(F)cc3)o2)cc1 | 0.7 | / | 3.4 | / | /
O=C(Nc1ccc(CN2CCOCC2)cc1)c1ccc(-c2cccc([N+](=O)[O-])c2)o1 | -1.8 | -10.5 | -14.6 | 6.1 | 2.7
O=C(O)c1nc(-c2ccccc2)n(-c2cccc(C(F)(F)F)c2)n1 | -1.3 | -4.7 | 43.8* | -14.7 | -2.0
Cc1cccc(NC(=S)NC2CC3CCCC(C2)N3Cc2ccccc2)c1C (centres undefined) | 0.0 | -21.3 | -27.8 | 104.6* | -2.4
O=C(Nc1ccc(NC(=O)c2cccs2)cc1)c1ccc2c(c1)OCCO2 | 2.5 | -9.1 | -16.7 | 34.2* | -2.9
Nc1c(Cl)ncnc1NCCO | 0.6 | 3.8 | 2.3 | -1.1 | -4.7
COc1ccc(NC(=O)C(=O)NCCN2CCN(C(=O)c3ccc(C)cc3)CC2)cc1 | -1.7 | -22.3 | -21.6 | 46.0* | 0.1
COc1ccccc1C1SCCN1S(=O)(=O)c1cccc(C(F)(F)F)c1 (centres undefined) | 0.5 | -7.7 | -1.6 | 47.4* | -1.1
SMILES | D2 ag-1 | D2 PAM-1 | D2 PAM-2 | D2 antagonist | D2 ag-2
O=C(CSc1nc(C2CC2)nc2ccccc12)N1c2ccccc2Sc2ccc(C(F)(F)F)cc21 | 0.9 | 59.9* | -9.4 | 4.4 | 3.6
Cc1ccsc1/C=N/NC(=O)c1ccncc1 | 1.0 | -5.2 | -0.7 | -1.7 | -2.1
CN1CCc2c(n(CC(O)CNCc3ccccc3)c3ccccc23)C1=O (centres undefined) | -0.9 | -10.8 | -19.9 | 66.3* | 0.2
CN(C)CCN(Cc1ccccc1)S(=O)(=O)c1ccc(-c2cc(C(F)(F)F)on2)s1 | 2.1 | / | -0.9 | / | /
CCCCN(CC)CCNC(=O)c1cc2c(-c3ccccc3F)nn(C)c2s1 | 1.2 | 8.1 | -3.9 | -28.3 | 44.2*
C/C(=N\NC(=S)Nc1cccc(C)c1)c1ccccc1 | -0.7 | -40.4 | 11.8 | -6.4 | -7.8
COc1ccc([N+](=O)[O-])cc1NC(=O)C(C)c1ccccc1 (centres undefined) | 0.4 | 5.2 | -2.7 | 32.2* | -0.5
Cc1ccc(NC2=C(NCCO)C(=O)c3ccccc3C2=O)cc1 | 0.0 | 60.0* | 10.2 | -4.2 | 7.5
COc1ccc(C(CNC(=S)NCc2ccccc2)N2CCCC2)cc1 (centres undefined) | 0.4 | -17.1 | -17.5 | 40.5* | -5.0
COc1ccc(Nc2nc(C(=O)N3CCc4ccccc4C3)cs2)cc1 | -0.3 | -6.4 | 25.0 | 81.5* | -5.1
CC1(C(=O)Nc2ccc3[nH]ncc3c2)CCN1C(=O)Cc1ccc(-c2ccccc2)cc1 (centres undefined) | / | -1.6 | / | / | 14.4
O=C(CSc1ncc2c(n1)-c1ccccc1N(Cc1ccc(Cl)cc1)S2(=O)=O)c1ccc(Cl)cc1 | 0.3 | / | 0.5 | / | /
CC(=O)c1sc(NC(=O)c2cc(=O)c3ccccc3o2)nc1C | -0.1 | 67.8* | 3.4 | 3.8 | 2.8
CC(C)OCCCNc1ncnc2c1nc1n2CCCC1 | -0.1 | -2.7 | 13.1 | 32.5* | -2.2
O=C(Nc1cccc(C(F)(F)F)c1)c1cc2ncc(Br)cn2n1 | 0.6 | -4.7 | -24.6 | 52.9* | -1.5
Cc1ccccc1Cn1c(=O)n(CCCCCC(=O)NCc2ccc3c(c2)OCO3)c(=O)c2sccc21 | 1.0 | / | -0.4 | / | /
Cc1nn(-c2ccccc2)c(C)c1C(=O)OCC(=O)N(C)C1CCS(=O)(=O)C1 (centres undefined) | 1.3 | -1.5 | 0.1 | 38.2* | -0.5
CCCCn1c(N)c(N(CCC(C)C)C(=O)c2cccc(N3C(=O)c4ccccc4C3=O)c2)c(=O)[nH]c1=O | / | -10.8 | / | / | -0.9
COc1ccc(Cl)cc1S(=O)(=O)n1cnc2ccccc21 | -0.5 | 12.5 | 12.1 | 79.0* | -4.2
Cc1ccc(C)c(CN2CCC(CNC(=O)Nc3ccc(C)c(C)c3)CC2)c1 | -0.2 | -6.7 | -12.3 | -16.2 | -0.2
COc1cc(NC(=O)CSc2nc(-c3ccco3)cc(C(F)(F)F)n2)cc(OC)c1OC | -1.0 | / | 13.2 | / | /
CC1(C)C(=S)N(Cc2ccccc2)c2ccccc21 | -1.0 | 62.5* | -2.9 | 0.6 | 6.4
CC(NC(=O)c1ccc2c(c1)OCO2)C(c1cccs1)N1CCOCC1 (centres undefined) | 0.5 | -9.1 | 12.0 | 0.0 | 0.0
COc1ccc(C(C)(C)C)cc1NC(=O)CCCn1c(=O)oc2ccccc21 | -2.0 | -22.0 | -28.4 | 50.8* | -3.1
